In PubChem BioAssay (NCATS) one finds Potency data, which are given here for 24 molecules.

Inconclusive results are not listed. A number with no mark means an inactive call. The source made the active and inactive calls. Calls follow the shape of the dose curve; as a rule, active = well fitted cell-killing curve with a large enough effect; inconclusive = small, poorly fitted or top-dose-only effect, or effect the other way; inactive = no such curve, though single readings can be large or run the other way.

The nature of assay [1]: Quantitative High-Throughput drug screen in 47 multiple myeloma cell lines against the NCATS MIPE library collection: XG1_PLB cell viability assay (AID 1919866). Also: nearly all actives have a fitted effect of over 35% in size. Also: potency is read from the fitted curve at half-maximal effect. An outline of the steps: (§1)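 500 cells/well per myeloma line exposed to pinned MIPE 4.0 compounds for 48 h at 37 °C, 5% CO2. Viability read as ATP by CellTiter-Glo luminescence, normalised to DMSO-only (100%) and media-only (0%) wells.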

The nature of assay [2]: Quantitative High-Throughput drug screen in 47 multiple myeloma cell lines against the NCATS MIPE library collection: PE2_PLB cell viability assay (AID 1919869). Also: nearly all actives have a fitted effect of over 35% in size. Also: potency is read from the fitted curve at half-maximal effect. An outline of the steps: as §1
Assay [3] is described as follows: Quantitative High-Throughput drug screen in 47 multiple myeloma cell lines against the NCATS MIPE library collection: RPMI8226_ATCC cell viability assay (AID 1919871). Also: nearly all actives have a fitted effect of over 30% in size. Also: potency is read from the fitted curve at half-maximal effect. In short, it runs like this:
as §1

Assay [4] can be described thus: Quantitative High-Throughput drug screen in 47 multiple myeloma cell lines against the NCATS MIPE library collection: OPM2_DSMZ cell viability assay (AID 1919872). Also: nearly all actives have a fitted effect of over 30% in size. Also: potency is read from the fitted curve at half-maximal effect. In short, it runs like this:
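Approved and investigational drugs from MIPE 4.0 were added by pin tool to 500 cells per well. After 48 hours at 37C, ATP-based CellTiter-Glo luminescence indicated remaining viability.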

Assay [5] is described as follows: Quantitative High-Throughput drug screen in 47 multiple myeloma cell lines against the NCATS MIPE library collection: VP6_DJ cell viability assay (AID 1919867). Also: nearly all actives have a fitted effect of over 40% in size. Also: potency is read from the fitted curve at half-maximal effect. In short, it runs like this: as §1
Assay [6] can be described thus: Quantitative High-Throughput drug screen in 47 multiple myeloma cell lines against the NCATS MIPE library collection: KMS11_JCRBsus cell viability assay (AID 1919873). Also: nearly all actives have a fitted effect of over 50% in size. Also: potency is read from the fitted curve at half-maximal effect. In short, it runs like this: as §1
Assay [7] can be described thus: Quantitative High-Throughput drug screen in 47 multiple myeloma cell lines against the NCATS MIPE library collection: KMS28BM_JCRB cell viability assay (AID 1919874). Also: nearly all actives have a fitted effect of over 35% in size. Also: potency is read from the fitted curve at half-maximal effect. An outline of the steps: as §1
Assay [8] is described as follows: Quantitative High-Throughput drug screen in 47 multiple myeloma cell lines against the NCATS MIPE library collection: UTMC2_PLB cell viability assay (AID 1919868). Also: nearly all actives have a fitted effect of over 55% in size. The conditions noted are these: CellTiter-Glo ATP luminescence, 48 h; viability (% of DMSO control): at 45.8 µM (top of the series). In short, it runs like this: as §1
A general note: In ATP-based viability assays light output follows the ATP content of the culture.

The nature of assay [9]: Quantitative High-Throughput drug screen in 47 multiple myeloma cell lines against the NCATS MIPE library collection: PCM6_Riken cell viability assay (AID 1919870). Also: nearly all actives have a fitted effect of over 30% in size. Also: potency is read from the fitted curve at half-maximal effect. In short, it runs like this: as §1

Turning to `O=C(CCc1ccc(O)cc1)c1c(O)cc(O)cc1O[C@@H]1O[C@H](CO)[C@H](O)[C@H](O)[C@H]1O`, the Potency entry in [1], in assay [2] and in assay [3] was “inactive” in each case. Further, the Potency in [4] is 9.35 µM (active).
For the molecule `CC(C)C(=O)Nc1ncc(-c2cc(C(F)F)nn2-c2c(Cl)cccc2Cl)s1`, the Potency is 10.5 µM (active) in assay [1]; 18.7 µM (active) in [5]; 23.5 µM (active) in assay [2]; 11.8 µM (active) in [6]; 11.8 µM (active) in assay [7].
In the case of `Clc1ccc(-c2nc3sccn3c2C=NOCc2ccc(Cl)c(Cl)c2)cc1`, the Potency entry in [5], in assay [8], in assay [2], in [3], in [4] and in assay [6] was “inactive” throughout. In addition, in assay [7], the Potency entry is “inactive”.
As to `CO[C@H]1C[C@@H]2CC[C@@H](C)[C@@](O)(O2)C(=O)C(=O)N2CCCC[C@@H]2C(=O)O[C@H]([C@H](C)C[C@@H]2CC[C@H](OC(=O)C(C)(CO)CO)[C@H](OC)C2)CC(=O)[C@H](C)C=C(C)[C@@H](O)[C@@H](OC)C(=O)[C@H](C)C[C@H](C)C=CC=CC=C1C`, the Potency in assay [5] is 20.9 µM (active).
Take `O=c1cc(-c2ccccc2)oc2cc(O)c(O)c(O)c12`: the Potency result in [9], in assay [3] and in assay [7] was “inactive” throughout.
Turning to `Cc1ccc([C@@H]2O[C@H](CO)[C@@H](O)[C@H](O)[C@@H]2O)cc1Cc1ccc(-c2ccc(F)cc2)s1`, the Potency in assay [2] is 18.7 µM (active); in assay [6] it was 23.5 µM (active). Besides, in assay [3], the Potency result is “inactive”.
`CO[C@H]1C(=O)[C@]2(C)[C@@H](OC)C[C@H]3OC[C@@]3(OC(C)=O)[C@H]2[C@H](OC(=O)c2ccccc2)[C@]2(O)C[C@H](OC(=O)[C@H](O)[C@@H](NC(=O)OC(C)(C)C)c3ccccc3)C(C)=C1C2(C)C`: the Potency entry in assay [8], in assay [2], in assay [3], in assay [4], in [6] and in assay [7] was “inactive” in each case. Also, in assay [9], the Potency is 0.0012 µM (active).
Take `C[C@@H]1CCN(C(=O)CC#N)C[C@H]1N(C)c1ncnc2[nH]ccc12`: the Potency result in [9] and in assay [4] was “inactive” in each case.
`Clc1cc(Cl)cc(CNc2ncncc2-c2ccc3c(c2)OCO3)c1`: the values for the Potency in assay [2] and in assay [6] were 20.9 µM (active) and 16.6 µM (active), respectively.
As for `NC(=O)[C@@H](CCC(F)(F)F)N(Cc1ccc(-c2ncon2)cc1F)S(=O)(=O)c1ccc(Cl)cc1`, in assay [4], the Potency entry was “inactive”. In [7], the Potency is 20.9 µM (active).
In the case of `OC[C@H]1O[C@@H](Oc2cc(O)cc(C=Cc3ccc(O)cc3)c2)[C@H](O)[C@@H](O)[C@H]1O`, the Potency result in assay [8], in assay [2], in assay [3], in assay [4], in assay [6] and in assay [7] was “inactive” in each case.
Turning to `CO[C@H]1C[C@@H]2CC[C@@H](C)[C@@](O)(O2)C(=O)C(=O)N2CCCC[C@@H]2C(=O)O[C@H]([C@H](C)C[C@@H]2CC[C@H](OCCO)[C@H](OC)C2)CC(=O)[C@H](C)C=C(C)[C@@H](O)[C@@H](OC)C(=O)[C@H](C)C[C@H](C)C=CC=CC=C1C`, the Potency in assay [2] was 1.48 µM (active).
Take `CC=CCC(C)C(O)C1C(=O)NC(CC)C(=O)N(C)CC(=O)N(C)C(CC(C)C)C(=O)NC(C(C)C)C(=O)N(C)C(CC(C)C)C(=O)NC(C)C(=O)NC(C)C(=O)N(C)C(CC(C)C)C(=O)N(C)C(CC(C)C)C(=O)N(C)C(C(C)C)C(=O)N1C` (stereo not drawn): the Potency result in assay [6] was “inactive”.
Take `O=c1cc(-c2ccccc2)oc2cc(O)cc(O)c12`: the Potency in assay [9] is 20.9 µM (active). Also, the Potency result in assay [3], in assay [4] and in assay [7] was “inactive” throughout.
As for `CC(C)n1nc(-c2ccc3oc(N)nc3c2)c2c(N)ncnc21`, the Potency was 0.001 µM (active) in [5] and 0.0662 µM (active) in assay [9].
As for `CCc1ccc(C=C2SC(=S)NC2=O)cc1`, the Potency result in assay [3], in [4] and in assay [7] was “inactive” throughout.
For `NC(=O)c1ccc2nc(-c3ccc(Oc4ccc(Cl)cc4)cc3)[nH]c2c1`, the Potency is 6.62 µM (active) in assay [5] and 11.8 µM (active) in assay [6]. Moreover, the Potency result in assay [9] is “inactive”.
Turning to `COc1ccc2c(Oc3ccc(NC(=O)c4c(C)n(CC(C)(C)O)n(-c5ccccc5)c4=O)nc3)ccnc2c1`, the Potency entry in assay [4] and in assay [7] was “inactive” each time.
With `COc1ccc(-c2nc(N3CCOCC3)c3sc(CN(C)c4ncc(C(=O)NO)cn4)cc3n2)cn1`, the values for the Potency in assay [2] and in assay [4] were 0.001 µM (active) and 0.0021 µM (active), respectively. The Potency entry in [6] and in assay [7] was “inactive” each time.
On to `COc1cc(N2CCC(N3CCN(C)CC3)CC2)ccc1Nc1ncc(Cl)c(Nc2ccccc2S(=O)(=O)C(C)C)n1`, for which the Potency entry in [8] was “inactive”.
For `CC=CC[C@@H](C)C(=O)[C@H]1C(=O)N[C@@H](C(C)C)C(=O)N(C)CC(=O)N(C)[C@@H](CC(C)C)C(=O)N[C@@H](C(C)C)C(=O)N(C)[C@@H](CC(C)C)C(=O)N[C@@H](C)C(=O)N[C@H](C)C(=O)N(C)[C@@H](CC(C)C)C(=O)N(C)[C@@H](CC(C)C)C(=O)N(C)[C@@H](C(C)C)C(=O)N1C`, the results for the Potency in [3] and in assay [6] were 13.2 µM (active) and 14.8 µM (active), respectively.
As to `c1ccc2c(-c3cnn4cc(-c5ccc(N6CCNCC6)cc5)cnc34)ccnc2c1`, the Potency in [9] was 0.935 µM (active).
On to `Cc1cccc(Nc2nc(-c3ccncc3)cs2)c1`, for which the Potency is 18.7 µM (active) in [5], 23.5 µM (active) in assay [2] and 10.5 µM (active) in [4].
For `O=C(O)c1ccc(-c2c[nH]c3ncc(-c4ccccc4)cc23)cc1C1CCCC1`, the Potency result in assay [3], in assay [4], in assay [6] and in assay [7] was “inactive” each time.
